# Laboratory results taken from paper PMC9911399, “Two distinct binding modes provide the RNA-binding protein RbFox with extraordinary sequence specificity”.
# Where a chain is given by its changes, count along the chain named. Over roughly 16,000 sequences, “ka relative to ugcaugu” has its median near 0.0091; the highest 2% begin near 0.032. This excerpt belongs to a sample that is enriched for the highest values.
# T1: RBFOX1 RRM (Homo sapiens, UniProt Q9NWB1 109-208)
# T1 sequence: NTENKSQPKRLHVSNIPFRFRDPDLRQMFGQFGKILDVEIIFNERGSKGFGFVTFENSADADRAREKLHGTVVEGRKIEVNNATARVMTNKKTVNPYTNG
# B1: AAUAAUU (DNA:RNA)
# RNA: GGGAGACCGGAAUUCAGAUUGUCCAAUAAUUUUAAAUCCCGUCGUAGCCACCA
# DNA 1: CAATCTGAATTCCGGTCTCCC
# DNA 2: TGGTGGCTACGACGGGATT
# B2: UGUGACC (DNA:RNA)
# RNA: B1 RNA with A25U, A26G, A28G, U30C, U31C
# DNA 1: CAATCTGAATTCCGGTCTCCC
# DNA 2: TGGTGGCTACGACGGGATT
# B3: CAAGGCG (DNA:RNA)
# RNA: B1 RNA with A25C, U27A, A28G, A29G, U30C, U31G
# DNA 1: CAATCTGAATTCCGGTCTCCC
# DNA 2: TGGTGGCTACGACGGGATT
# B4: CUCGCUC (DNA:RNA)
# RNA: B1 RNA with A25C, A26U, U27C, A28G, A29C, U31C
# DNA 1: CAATCTGAATTCCGGTCTCCC
# DNA 2: TGGTGGCTACGACGGGATT
# B5: UUUUCCG (DNA:RNA)
# RNA: B1 RNA with A25U, A26U, A28U, A29C, U30C, U31G
# DNA 1: CAATCTGAATTCCGGTCTCCC
# DNA 2: TGGTGGCTACGACGGGATT
# B6: CAUCAAA (DNA:RNA)
# RNA: B1 RNA with A25C, A28C, U30A, U31A
# DNA 1: CAATCTGAATTCCGGTCTCCC
# DNA 2: TGGTGGCTACGACGGGATT
# B7: GCCGGCC (DNA:RNA)
# RNA: GGGAGACCGGAAUUCAGAUUGUCCGCCGGCCUUAAAUCCCGUCGUAGCCACCA
# DNA 1: CAATCTGAATTCCGGTCTCCC
# DNA 2: TGGTGGCTACGACGGGATT
# B8: UACAGCU (DNA:RNA)
# RNA: B1 RNA with A25U, U27C, A29G, U30C
# DNA 1: CAATCTGAATTCCGGTCTCCC
# DNA 2: TGGTGGCTACGACGGGATT
# B9: UGCAUGU (DNA:RNA)
# RNA: B1 RNA with A25U, A26G, U27C, A29U, U30G
# DNA 1: CAATCTGAATTCCGGTCTCCC
# DNA 2: TGGTGGCTACGACGGGATT
# B10: CUGCAUG (DNA:RNA)
# RNA: B1 RNA with A25C, A26U, U27G, A28C, U31G
# DNA 1: CAATCTGAATTCCGGTCTCCC
# DNA 2: TGGTGGCTACGACGGGATT
# B11: UGCAUAU (DNA:RNA)
# RNA: B1 RNA with A25U, A26G, U27C, A29U, U30A
# DNA 1: CAATCTGAATTCCGGTCTCCC
# DNA 2: TGGTGGCTACGACGGGATT
# B12: CUGCAUC (DNA:RNA)
# RNA: B1 RNA with A25C, A26U, U27G, A28C, U31C
# DNA 1: CAATCTGAATTCCGGTCTCCC
# DNA 2: TGGTGGCTACGACGGGATT
# B13: CUGCAUA (DNA:RNA)
# RNA: B1 RNA with A25C, A26U, U27G, A28C, U31A
# DNA 1: CAATCTGAATTCCGGTCTCCC
# DNA 2: TGGTGGCTACGACGGGATT
# B14: UGCAUUU (DNA:RNA)
# RNA: B1 RNA with A25U, A26G, U27C, A29U
# DNA 1: CAATCTGAATTCCGGTCTCCC
# DNA 2: TGGTGGCTACGACGGGATT
# B15: GCUGUAU (DNA:RNA)
# RNA: B7 RNA with C27U, G29U, C30A, C31U
# DNA 1: CAATCTGAATTCCGGTCTCCC
# DNA 2: TGGTGGCTACGACGGGATT
# B16: AUACGAU (DNA:RNA)
# RNA: B1 RNA with A26U, U27A, A28C, A29G, U30A
# DNA 1: CAATCTGAATTCCGGTCTCCC
# DNA 2: TGGTGGCTACGACGGGATT
# B17: AUUCUCC (DNA:RNA)
# RNA: B1 RNA with A26U, A28C, A29U, U30C, U31C
# DNA 1: CAATCTGAATTCCGGTCTCCC
# DNA 2: TGGTGGCTACGACGGGATT
# B18: CACCUGC (DNA:RNA)
# RNA: B7 RNA with G25C, C26A, G28C, G29U, C30G
# DNA 1: CAATCTGAATTCCGGTCTCCC
# DNA 2: TGGTGGCTACGACGGGATT
# B19: GGUACUC (DNA:RNA)
# RNA: B1 RNA with A25G, A26G, A29C, U31C
# DNA 1: CAATCTGAATTCCGGTCTCCC
# DNA 2: TGGTGGCTACGACGGGATT
# B20: GGGGUCG (DNA:RNA)
# RNA: B7 RNA with C26G, C27G, G29U, C31G
# DNA 1: CAATCTGAATTCCGGTCTCCC
# DNA 2: TGGTGGCTACGACGGGATT
# B21: CGUACUC (DNA:RNA)
# RNA: B1 RNA with A25C, A26G, A29C, U31C
# DNA 1: CAATCTGAATTCCGGTCTCCC
# DNA 2: TGGTGGCTACGACGGGATT
# B22: GGGUCGU (DNA:RNA)
# RNA: B1 RNA with A25G, A26G, U27G, A28U, A29C, U30G
# DNA 1: CAATCTGAATTCCGGTCTCCC
# DNA 2: TGGTGGCTACGACGGGATT
# B23: GGGUCCG (DNA:RNA)
# RNA: B7 RNA with C26G, C27G, G28U, G29C, C31G
# DNA 1: CAATCTGAATTCCGGTCTCCC
# DNA 2: TGGTGGCTACGACGGGATT
# B24: GGGUACU (DNA:RNA)
# RNA: B1 RNA with A25G, A26G, U27G, A28U, U30C
# DNA 1: CAATCTGAATTCCGGTCTCCC
# DNA 2: TGGTGGCTACGACGGGATT
# B25: GGGGAGA (DNA:RNA)
# RNA: B7 RNA with C26G, C27G, G29A, C30G, C31A
# DNA 1: CAATCTGAATTCCGGTCTCCC
# DNA 2: TGGTGGCTACGACGGGATT
# B26: GGGGUAC (DNA:RNA)
# RNA: B7 RNA with C26G, C27G, G29U, C30A
# DNA 1: CAATCTGAATTCCGGTCTCCC
# DNA 2: TGGTGGCTACGACGGGATT
# B27: GGGGUCC (DNA:RNA)
# RNA: B7 RNA with C26G, C27G, G29U
# DNA 1: CAATCTGAATTCCGGTCTCCC
# DNA 2: TGGTGGCTACGACGGGATT
# B28: CGGGUCG (DNA:RNA)
# RNA: B7 RNA with G25C, C26G, C27G, G29U, C31G
# DNA 1: CAATCTGAATTCCGGTCTCCC
# DNA 2: TGGTGGCTACGACGGGATT
# B29: CGGGUAC (DNA:RNA)
# RNA: B7 RNA with G25C, C26G, C27G, G29U, C30A
# DNA 1: CAATCTGAATTCCGGTCTCCC
# DNA 2: TGGTGGCTACGACGGGATT
# B30: GUACUCU (DNA:RNA)
# RNA: B7 RNA with C26U, C27A, G28C, G29U, C31U
# DNA 1: CAATCTGAATTCCGGTCTCCC
# DNA 2: TGGTGGCTACGACGGGATT
# Target: T1, RBFOX1 RRM
# Experiment: EMSA; HiTS-Eq, 1 nM pool, 10 min; buffer printed only for the single-RNA assays: 10 mM Tris pH 7.5, 150 mM NaCl, 3.4 mM EDTA, 0.001% NP-40, 30 C
# Conditions: tags: His6 N-terminal (pET28a); label: 5' 32P
# How it was run: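 Relative association constants, normalised to the cognate motif, were derived by comparing read counts of each RNA species with those of the control reaction. The RNA sequenced was the free fraction, separated by 8% native PAGE after a 10 min equilibration in 50 µL of 1 nM 5′-radiolabelled RNA (7 randomized nucleotides) with increasing concentrations of purified wild-type or mutant RbFox RRM.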
row,Binder,binding signal
1,B1,0.00136 KA relative to UGCAUGU
2,B2,0.0155 KA relative to UGCAUGU
3,B3,0.00837 KA relative to UGCAUGU
4,B4,0.00968 KA relative to UGCAUGU
5,B5,0.0112 KA relative to UGCAUGU
6,B6,0.00054 KA relative to UGCAUGU
7,B7,0.0116 KA relative to UGCAUGU
8,B8,0.00395 KA relative to UGCAUGU
9,B9,1 KA relative to UGCAUGU
10,B10,1.04 KA relative to UGCAUGU
11,B11,0.0115 KA relative to UGCAUGU
12,B12,0.0212 KA relative to UGCAUGU
13,B13,0.017 KA relative to UGCAUGU
14,B14,0.0179 KA relative to UGCAUGU
15,B15,0.013 KA relative to UGCAUGU
16,B16,0.00313 KA relative to UGCAUGU
17,B17,0.00179 KA relative to UGCAUGU
18,B18,0.00791 KA relative to UGCAUGU
19,B19,0.032 KA relative to UGCAUGU
20,B20,0.0492 KA relative to UGCAUGU
21,B21,0.00584 KA relative to UGCAUGU
22,B22,0.0214 KA relative to UGCAUGU
23,B23,0.0257 KA relative to UGCAUGU
24,B24,0.0165 KA relative to UGCAUGU
25,B25,0.0242 KA relative to UGCAUGU
26,B26,0.0356 KA relative to UGCAUGU
27,B27,0.0259 KA relative to UGCAUGU
28,B28,0.0322 KA relative to UGCAUGU
29,B29,0.0309 KA relative to UGCAUGU
30,B30,0.0101 KA relative to UGCAUGU
